Pemphigus Ab inh: inhibitors of pemphigus antibody binding to human desmoglein-3. P32926. DSG3-coupled beads, scFv-anti-DSG3-GFP binding, flow cytometry; active compounds read low. binding (percent of control), % at 10 µM. hit rate 0.48% among 310,000;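 active means binding more than 3 SD below its plate's average and above zero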;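 further: hits lower antibody fragment binding to DSG3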
ADAM10 inh: inhibitors of human ADAM10. O14672. recombinant ADAM10, EDANS/DABCYL FRET peptide cleavage, 3 h. inhibition, % at 7 µM. hit rate 0.62% among 370,000;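 active means inhibition above a per-campaign cutoff equal to the mean of compounds falling between control-based bounds plus 3 SD, cut at about 20% in these data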
MPTP block: blocks calcium-induced mitochondrial swelling | hit rate 1.4% among 360,000 | isolated mouse mitochondria, Ca2+ swelling absorbance, 30 min | inhibition, % at 10 µM | AID 602449;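 active means inhibition of 50% or more, scaled per plate between neutral and stimulator controls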
rCAG RNA binder: binds r(CAG) RNA repeats; inhibition, % at 3 µM; hit rate 1.3% among 370,000; r(CAG) RNA repeat, TO-PRO-1 dye displacement fluorescence;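 active means inhibition above the plate cutoff, the mean of all test compounds on that plate plus 3 SD, cut at about 35% in these data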;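 further: higher means more dye released from RNA so lower well fluorescence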
KLK7 zymogen act: activates the human kallikrein-7 zymogen | purified proKLK7, EDANS-DABCYL substrate fluorescence; 100% is mature enzyme control, 0% vehicle | activation, % at 7 µM | hit rate 0.9% among 370,000 | AID 652039;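 active means activation above the mean of all tested compounds plus 3 SD, computed per campaign excluding outliers beyond control limits, cut at about 13% in these data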
Target sequence (P49862 whole entry, looked up): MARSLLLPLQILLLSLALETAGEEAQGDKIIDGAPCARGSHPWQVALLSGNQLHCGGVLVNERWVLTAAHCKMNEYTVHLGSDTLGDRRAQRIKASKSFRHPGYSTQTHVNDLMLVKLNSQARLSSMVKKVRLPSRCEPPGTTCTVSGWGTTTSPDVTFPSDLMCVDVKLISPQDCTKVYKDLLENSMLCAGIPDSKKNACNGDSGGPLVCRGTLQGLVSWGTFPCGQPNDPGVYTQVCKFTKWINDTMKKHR
ADAM17 inh: ADAM17 inhibition, QFRET primary screen; recombinant ADAM17, EDANS/DABCYL FRET peptide cleavage; P78536; inhibition, % at 6.95 µM; hit rate 0.83% among 370,000;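 active means inhibition above the mean of compounds lying between control limits plus 3 SD, set per campaign, cut at about 8.5% in these data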
proKLK7 act conf: proKLK7 activation, confirmation. shares compounds with KLK7 zymogen act. purified proKLK7, EDANS-DABCYL substrate fluorescence; scaled: vehicle 0, mature enzyme 100. activation, % at 7 µM. hit rate 68% among 3,200. AID 686949;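 active means activation, as change over the incubation, above the mean of all tested compounds plus 3 SD, cut at about 13% in these data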
EDANS interfere: fluorescence interference counter-screen for KLK7 activators | shares compounds with KLK7 zymogen act | EDANS-DABCYL substrate fluorescence interference, no enzyme, 4 h; solvent 0%, active enzyme control 100% | activation, % at 7 µM | hit rate 80% among 3,200;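 active means activation above the all-compound mean plus 3 SD, ignoring values outside control-based bounds, cut at about 4.8% in these data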;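 further: value is the 4 h activation minus the activation read at time zero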
EDANS interf: optically interferes with EDANS-DABCYL fluorescence, kallikrein-7 activator counter-screen. shares compounds with KLK7 zymogen act. EDANS-DABCYL peptide fluorescence interference, no enzyme. EC50, µM. hit rate 20% among 250. AID 720493;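 active means compounds that raise the fluorescence signal in this interference counterscreen, with EC50 at or below 10 µM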;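 further: intact quenched peptide substrate alone read at 355 nm excitation and 520 nm emission; signal is fluorescence gain from T0 to T4 after four hours at room temperature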
Each line names hits and unclear results; the compound was inactive in the other large screens (follow-up assays come after a bar, where shown). In the library only some 4.7% were active in any assay of this set; here they are far more common.

OCc1ccc(-c2cncc3nccn23)cc1	KLK7 zymogen act 23 (no result: Pemphigus Ab inh) | proKLK7 act conf 27 | EDANS interfere 27
COc1ccc(-c2ccc3c(n2)CCCN3S(=O)(=O)c2ccccc2)cc1	none (no result: Pemphigus Ab inh, MPTP block)
O=C(COc1cccc(OC(F)F)c1)Nc1ccc(SC(F)F)cc1	none
COc1ccc(-c2cn3cccnc3n2)cc1F	KLK7 zymogen act 64 (no result: Pemphigus Ab inh) | proKLK7 act conf 78 | EDANS interfere 83
CC(=O)c1cc2ccc(O)cc2oc1=O	KLK7 zymogen act 19.9 | proKLK7 act conf 27.0 | EDANS interfere 32.4
O=S(=O)(Nc1cccc(-c2cn3cccnc3n2)c1)c1ccccc1	KLK7 zymogen act 70 | proKLK7 act conf 15 | EDANS interfere 18
CCC(/C=C1\Oc2ccc(OC)cc2N1C)=C\c1sc2ccccc2[n+]1CCCS(=O)(=O)[O-]	none
CC(C)(C)c1ccc(CN2N=Nc3ccccc3S2(=O)=O)cc1	KLK7 zymogen act 20.6 (no result: Pemphigus Ab inh) | proKLK7 act conf inactive | EDANS interfere inactive
O=C1C=C(N2CCOCC2)c2cccc3cccc1c23	KLK7 zymogen act 27 | proKLK7 act conf inactive | EDANS interfere inactive
CCOc1ccc(C(=O)OCC(=O)NCCCc2ccccc2)cc1	none
CCOc1cc(C2C(C(=O)N3CCCCC3)=C(C)NC3=C2C(=O)CCC3)cc(Br)c1O (centres undefined)	KLK7 zymogen act 15 (no result: Pemphigus Ab inh) | proKLK7 act conf inactive | EDANS interfere 15
C[C@@H]1CN([C@H](C)CO)C(=O)c2c(c3ccccc3n2C)-c2ccccc2CO[C@@H]1CN(C)C(=O)CCN(C)C	none (no result: Pemphigus Ab inh, MPTP block)
COc1ccc(NC(=O)Nc2cnccn2)cc1	none
CC1CCN(C(=O)Cn2c(=O)n(Cc3ccco3)c(=O)c3sccc32)CC1	none (no result: Pemphigus Ab inh)
COc1ccc2ccc3cccc[n+]3c2c1	KLK7 zymogen act 21 | proKLK7 act conf 18 | EDANS interfere 19
COc1ccccc1-n1cc(-c2ccc(C)cc2)[nH]c1=S	none
COc1ccc(NC(=O)Nc2cc(C)ccc2F)cc1	none
Cn1c(C(=O)N2CCc3ccccc3C2)cc2c(=O)n3ccccc3nc21	KLK7 zymogen act 15.8 | proKLK7 act conf inactive | EDANS interfere inactive
Cc1cc2occ(CC(=O)NCc3cccs3)c2cc1C(C)C	none
COc1ccc(-c2cn3cccnc3n2)cc1NS(=O)(=O)c1ccccc1	KLK7 zymogen act 16 | proKLK7 act conf inactive | EDANS interfere 5.2
Cn1c(=O)[nH]c(=O)c2c1nc(SCCCO)n2CCCc1ccccc1	none
C[C@H](O)[C@@H]1C(=O)N2CCc3c([nH]c4ccccc34)[C@@H]2C[C@@H]1N(C)C(=O)Nc1cc(Cl)cc(Cl)c1	KLK7 zymogen act 19.0 | proKLK7 act conf inactive | EDANS interfere 6.1
COc1ccc2ccccc2c1C=NNC(=O)c1cc(-c2ccc(C)cc2)n[nH]1	KLK7 zymogen act 41 (no result: Pemphigus Ab inh, MPTP block) | proKLK7 act conf inactive | EDANS interfere inactive
Cc1ccc(OCCCCn2cnc3ccccc32)cc1	none
CCc1cc2c(=O)c(-c3nc4ccccc4n3C)c(C(C)C)oc2c(CN2CCN(C)CC2)c1O	none
C[C@H](O)[C@@H]1C(=O)N2CCc3c([nH]c4ccccc34)[C@@H]2C[C@@H]1N(C)C(=O)Nc1ccc(Br)cc1	KLK7 zymogen act 37.3 (no result: Pemphigus Ab inh, MPTP block) | proKLK7 act conf inactive | EDANS interfere inactive
COc1ccc2oc(=O)c(-c3nnc(NCc4ccco4)s3)cc2c1	KLK7 zymogen act 35.4 | proKLK7 act conf inactive | EDANS interfere inactive
O=C(NCc1ccco1)c1cc2ccc(O)cc2oc1=O	KLK7 zymogen act 48.5 (no result: Pemphigus Ab inh) | proKLK7 act conf 57.8 | EDANS interfere 70.6
CN(CC(=O)Nc1cccc(F)c1)C(=O)CNS(=O)(=O)c1ccc(N(C)C)c([N+](=O)[O-])c1	none
COc1cccc(N2CCN(C(=O)CCn3nnc4ccccc43)CC2)c1	none (no result: Pemphigus Ab inh, MPTP block)
COc1ccc(OC)c2c1CCC2=O	KLK7 zymogen act 13 | proKLK7 act conf 19 | EDANS interfere 23
Cc1oc2cc3oc(=O)c(CCC(=O)NCCCN4CCOCC4)c(C)c3cc2c1C	none (no result: Pemphigus Ab inh)
C[C@]12c3[nH]c4cc(-c5ccco5)ccc4c3CCN1C(=O)[C@@H](CC(=O)NCCCn1ccnc1)C[C@@H]2C(=O)N1CCCCC1	KLK7 zymogen act 105.0 | proKLK7 act conf 39.7 | EDANS interfere 61.2
COc1ccc(-c2cc(C(=O)Nc3ccc(C(N)=O)cc3)c3ccccc3n2)cc1OC	KLK7 zymogen act 18 | proKLK7 act conf inactive | EDANS interfere inactive
C=CCn1c(=O)c(C#N)cc2c(=O)n3ccccc3nc21	KLK7 zymogen act 39 | proKLK7 act conf 67 | EDANS interfere 83
CN1CCN(Cc2c(O)ccc3c(-c4ccccc4)cc(=O)oc23)CC1	KLK7 zymogen act 17 | proKLK7 act conf inactive | EDANS interfere inactive
CCN(CC)C(=O)CSc1nc2ccccc2c(=O)n1-c1cccc(OC)c1	none (no result: Pemphigus Ab inh)
Cc1ccc2c(CN(C)Cc3cccc(F)c3)cc(=O)oc2c1C	none
Cc1ccc(N=c2oc3cc(O)ccc3cc2C(N)=O)cc1	KLK7 zymogen act 24.2 (no result: Pemphigus Ab inh) | proKLK7 act conf inactive | EDANS interfere 10.7
CC1=C(O)C(=O)C(c2c(C)cc(C)c(Br)c2C)=C(O)C1=O	none
CC(=O)Oc1ccc2cc(-c3ccccc3)c(=O)oc2c1	KLK7 zymogen act 216 | proKLK7 act conf 565 | EDANS interfere 570
c1ccc(CN2CCN(c3ncnc4sccc34)CC2)cc1	none (no result: Pemphigus Ab inh, MPTP block, rCAG RNA binder, KLK7 zymogen act)
CC(C)Nc1nc(-c2ccccc2CO)c2sccc2n1	KLK7 zymogen act 22 (no result: Pemphigus Ab inh) | proKLK7 act conf 17 | EDANS interfere 11 | EDANS interf inactive
CCN(CC)C(=O)CC[C@@H]1CC[C@]2(CCCN(Cc3cccnc3)C2)O1	none (no result: Pemphigus Ab inh, MPTP block)
COc1ccc(CNC(=S)NNC(=O)c2cc3ccccc3o2)cc1	KLK7 zymogen act 17.4 (no result: Pemphigus Ab inh) | proKLK7 act conf 20.9 | EDANS interfere 21.2
COc1ccccc1C(=O)Oc1ccc2ccc(=O)oc2c1	KLK7 zymogen act 356 | proKLK7 act conf 693 | EDANS interfere 694
Cc1cc2c(nc1C)CCCN2S(=O)(=O)c1ccccc1	none (no result: Pemphigus Ab inh, MPTP block)
O=S(=O)(c1ccccc1)N1CCCc2nc(-c3ccc(Br)cc3)ccc21	none (no result: Pemphigus Ab inh, MPTP block)
OCc1ccccc1-c1nc(NCC2CC2)nc2ccsc12	KLK7 zymogen act 15 (no result: Pemphigus Ab inh) | proKLK7 act conf inactive | EDANS interfere 6.9

Compound activity from PubChem.
